# Active and inactive are the calls of the source. Rule for the calls: active = hit-call score of the fitted dose curve at least 0.9, where 1 is the maximum; inactive = score below 0.9.
# Molecular target: Heat shock factor protein 1 (Homo sapiens) (UniProt Q00613)
# Assay: ATG_HSE_CIS: Attagene CIS-FACTORIAL HepG2 Assay for human Heat Shock Transcription Factor 1 (HSE) (AID 2282953)
# Conditions: HepG2 HSE cis-reporter, Attagene RNA transcription; actives raise or lower the signal
# How it was run: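 Cells were transfected with cis-element-driven reporter constructs, dosed for 24 h, then total RNA was reverse-transcribed and reporter cDNA amplified, FAM-labelled and digested with HpaI. Fragments were resolved by capillary electrophoresis; gain or loss was fitted against DMSO.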
# Sequence of Heat shock factor protein 1 (Homo sapiens) (Q00613 whole entry, looked up): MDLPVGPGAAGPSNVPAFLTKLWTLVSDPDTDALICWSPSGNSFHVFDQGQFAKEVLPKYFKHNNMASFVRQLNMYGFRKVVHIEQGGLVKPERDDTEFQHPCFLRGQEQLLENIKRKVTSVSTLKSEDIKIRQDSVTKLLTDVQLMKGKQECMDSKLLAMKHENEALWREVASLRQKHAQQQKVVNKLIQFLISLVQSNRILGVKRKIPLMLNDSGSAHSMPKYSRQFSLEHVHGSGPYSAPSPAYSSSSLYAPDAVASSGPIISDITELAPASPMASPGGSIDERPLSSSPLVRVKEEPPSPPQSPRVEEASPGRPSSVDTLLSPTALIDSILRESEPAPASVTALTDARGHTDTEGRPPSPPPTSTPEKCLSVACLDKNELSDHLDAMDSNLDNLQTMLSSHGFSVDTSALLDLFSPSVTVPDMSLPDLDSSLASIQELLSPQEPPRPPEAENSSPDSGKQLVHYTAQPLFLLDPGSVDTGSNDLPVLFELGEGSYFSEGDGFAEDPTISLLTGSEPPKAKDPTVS
SMILES,outcome,AC50
Nc1ccc(-c2ccc(N)c(N)c2)cc1N,inactive,–
CCOP(O)OCC,inactive,–
C#CC1(O)CCCCC1,inactive,–
O=c1[nH]c(Cl)c(Cl)cc1Cl,inactive,–
CCC(C)c1cc(C(C)(C)C)cc(-n2nc3ccccc3n2)c1O (stereo not given),inactive,–
[CH3][Sn]([Cl])([Cl])[Cl],inactive,–
Nc1c(Cl)c(Cl)c(Cl)c(Cl)c1Cl,inactive,–
Nc1ccccc1C(=O)OCCc1ccccc1,inactive,–
N#Cc1cccc(C#N)c1,inactive,–
O=C(O)CCCc1ccc(N(CCCl)CCCl)cc1,inactive,–
Nc1cc(Cl)cc(Cl)c1,inactive,–
COc1ncc(F)c2nc(S(=O)(=O)Nc3c(F)cccc3F)nn12,inactive,–
[CH3][Sn]([CH3])([Cl])[Cl],–,114 µM (active)
BrCBr,inactive,–
CCc1cccc(C)c1N(C(=O)CCl)[C@@H](C)COC,inactive,–
O=P1(NCCCl)OCCCN1CCCl (stereo not given),inactive,–
CC(Cc1ccc(C(C)(C)C)cc1)CN1C[C@@H](C)O[C@@H](C)C1 (stereo not given in full),inactive,–
O=C(O)c1cc[c]([Hg][Cl])cc1,inactive,–

SMILES,outcome,AC50
C[N+](C)(C)CC(=O)O,inactive,–
O=S(=O)(c1ccccc1)c1ccccc1,inactive,–
Clc1ccc(-c2ccccc2)cc1,inactive,–
CN(C)C(=O)C(c1ccccc1)c1ccccc1,inactive,–
C=CCc1ccc(OC(=O)Cc2ccccc2)c(OC)c1,inactive,–
O=P(O)(Oc1ccccc1)Oc1ccccc1,inactive,–
CC1CCCC1.[C-]#[O+].[C-]#[O+].[C-]#[O+].[Mn],inactive,–
O=C(O)COc1ccccc1,inactive,–
[Cl][Sb]([Cl])[Cl],–,169 µM (active)
CCC(=O)c1ccc(Cl)cc1,inactive,–
Cc1ccc(N(SC(F)(Cl)Cl)S(=O)(=O)N(C)C)cc1,–,16.5 µM (active)
CC1(C)CC(=O)CC(C)(C)N1[O],inactive,–
SCc1ccco1,inactive,–
Oc1cc(Cl)ccc1Cl,inactive,–
O=[N+]([O-])c1cc(C(F)(F)F)c(Cl)c([N+](=O)[O-])c1Cl,–,5.39 µM (active)
C[C@]12CCC(=O)C(O)=C1CC[C@@H]1[C@@H]2CC[C@]2(C)C(=O)CC[C@@H]12,inactive,–
CSc1nc(N=[N+]=[N-])nc(NC(C)C)n1,inactive,–
O=[N+]([O-])O.O=[N+]([O-])O.[Cd],–,1.42 µM (active)

# Tested on: not listed separately
# Assay: ATG_MRE_CIS: Attagene CIS-FACTORIAL HepG2 Assay for human Metal Responsive Element (MRE) (AID 2282954)
# Conditions: HepG2 MRE cis-reporter transcription, Attagene multiplex; actives raise or lower the signal
# How it was run: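 Endogenous MRE-dependent transcription read as reporter mRNA in transiently transfected human HepG2 cells at 24 h. RNA reverse-transcribed, PCR-amplified, labelled and resolved by capillary electrophoresis; gain or loss relative to DMSO.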
SMILES,outcome,AC50
Nc1ccc(-c2ccc(N)c(N)c2)cc1N,inactive,–
CCOP(O)OCC,inactive,–
C#CC1(O)CCCCC1,inactive,–
O=c1[nH]c(Cl)c(Cl)cc1Cl,inactive,–
CCC(C)c1cc(C(C)(C)C)cc(-n2nc3ccccc3n2)c1O (stereo not given),inactive,–
[CH3][Sn]([Cl])([Cl])[Cl],inactive,–
Nc1c(Cl)c(Cl)c(Cl)c(Cl)c1Cl,inactive,–
COC(=O)c1ccccc1S(=O)(=O)NC(=O)Nc1nc(C)cc(C)n1,inactive,–
Nc1ccccc1C(=O)OCCc1ccccc1,–,33.4 µM (active)
N#Cc1cccc(C#N)c1,inactive,–
O=C(O)CCCc1ccc(N(CCCl)CCCl)cc1,inactive,–
Nc1cc(Cl)cc(Cl)c1,inactive,–
COc1ncc(F)c2nc(S(=O)(=O)Nc3c(F)cccc3F)nn12,inactive,–
COC(C)(C)CCC[C@H](C)C/C=C/C(C)=C/C(=O)OC(C)C,–,36.6 µM (active)
[CH3][Sn]([CH3])([Cl])[Cl],inactive,–
BrCBr,inactive,–
CCc1cccc(C)c1N(C(=O)CCl)[C@@H](C)COC,–,31.3 µM (active)
O=P1(NCCCl)OCCCN1CCCl (stereo not given),inactive,–
CC(Cc1ccc(C(C)(C)C)cc1)CN1C[C@@H](C)O[C@@H](C)C1 (stereo not given in full),–,24.2 µM (active)
O=C(O)c1cc[c]([Hg][Cl])cc1,–,7.75 µM (active)

SMILES,outcome,AC50
C[N+](C)(C)CC(=O)O,inactive,–
O=S(=O)(c1ccccc1)c1ccccc1,inactive,–
Clc1ccc(-c2ccccc2)cc1,inactive,–
CN(C)C(=O)C(c1ccccc1)c1ccccc1,inactive,–
C=CCc1ccc(OC(=O)Cc2ccccc2)c(OC)c1,inactive,–
O=P(O)(Oc1ccccc1)Oc1ccccc1,inactive,–
CC1CCCC1.[C-]#[O+].[C-]#[O+].[C-]#[O+].[Mn],inactive,–
O=C(O)COc1ccccc1,inactive,–
[Cl][Sb]([Cl])[Cl],inactive,–
CCC(=O)c1ccc(Cl)cc1,inactive,–
Cc1ccc(N(SC(F)(Cl)Cl)S(=O)(=O)N(C)C)cc1,–,15.8 µM (active)
CC1(C)CC(=O)CC(C)(C)N1[O],inactive,–
SCc1ccco1,inactive,–
O=CNC(N1CCN(C(NC=O)C(Cl)(Cl)Cl)CC1)C(Cl)(Cl)Cl (stereo not given),inactive,–
Oc1cc(Cl)ccc1Cl,inactive,–
O=[N+]([O-])c1cc(C(F)(F)F)c(Cl)c([N+](=O)[O-])c1Cl,–,5.11 µM (active)
C[C@]12CCC(=O)C(O)=C1CC[C@@H]1[C@@H]2CC[C@]2(C)C(=O)CC[C@@H]12,inactive,–
CSc1nc(N=[N+]=[N-])nc(NC(C)C)n1,inactive,–
O=[N+]([O-])O.O=[N+]([O-])O.[Cd],–,0.351 µM (active)

# Reference: PubChem BioAssay (EPA / NIEHS)
